Among all 390,000 compounds or so, about 910 (0.23%) were called active. Roughly 5% stayed inconclusive and do not appear here. Calls come from the whole dose curve; as a rule, active = well fitted inhibition curve with a large enough effect; inconclusive = small, poorly fitted or top-dose-only effect; inactive = no such curve, though single readings can be large or run the other way. What follows is part of a selection rich in actives, with near analogues and random picks from the rest. Where a call stands in place of a potency, no number is given.
Potency is the fitted concentration of half-maximal effect.

Ubiquitin carboxyl-terminal hydrolase 1 (Homo sapiens), sequence (O94782 whole entry, looked up): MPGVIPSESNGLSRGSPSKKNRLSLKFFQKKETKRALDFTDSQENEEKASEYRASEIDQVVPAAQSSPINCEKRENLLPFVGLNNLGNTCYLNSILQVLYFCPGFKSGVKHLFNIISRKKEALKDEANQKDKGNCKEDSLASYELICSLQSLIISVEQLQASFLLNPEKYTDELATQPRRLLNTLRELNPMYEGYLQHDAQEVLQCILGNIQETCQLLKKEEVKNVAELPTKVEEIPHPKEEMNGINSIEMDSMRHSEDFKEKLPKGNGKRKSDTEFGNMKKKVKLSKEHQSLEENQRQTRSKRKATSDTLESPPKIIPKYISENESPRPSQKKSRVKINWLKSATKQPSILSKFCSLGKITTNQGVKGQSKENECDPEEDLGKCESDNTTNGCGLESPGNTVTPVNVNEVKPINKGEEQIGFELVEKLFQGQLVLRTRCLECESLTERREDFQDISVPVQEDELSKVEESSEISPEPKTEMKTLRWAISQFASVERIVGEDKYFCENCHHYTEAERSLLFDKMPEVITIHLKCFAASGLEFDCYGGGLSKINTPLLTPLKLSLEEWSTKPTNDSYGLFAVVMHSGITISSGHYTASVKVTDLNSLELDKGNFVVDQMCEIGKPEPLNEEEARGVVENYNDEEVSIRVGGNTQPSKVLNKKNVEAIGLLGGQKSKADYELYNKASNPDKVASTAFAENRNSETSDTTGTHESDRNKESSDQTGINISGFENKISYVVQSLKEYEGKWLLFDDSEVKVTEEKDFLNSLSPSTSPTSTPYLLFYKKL

This test concerns the target Ubiquitin carboxyl-terminal hydrolase 1 (Homo sapiens) (UniProt O94782). The test can be described thus: Inhibitors of USP1/UAF1: Primary Screen. Note: nearly all actives have a fitted effect of over 60% in size. The following applies: recombinant USP1/UAF1, Ub-Rhodamine cleavage fluorescence; series mostly up to 57.1 µM. The method, boiled down:
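USP1/UAF1 complex (1 nM) preincubated 15 min at room temperature with compound, then Ub-Rho substrate (150 nM final) added. Kinetic fluorescence at 480/540 nm over 6 reads at 60 s intervals; 50 mM HEPES pH 7.8, 0.5 mM EDTA, 0.1 mg/ml BSA, 1 mM TCEP, 0.01% Tween-20.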
With `CCCC(=O)Nc1cc(C(=O)NCc2ccc(OC)cc2)ccc1S(=O)(=O)c1ccc(Cl)cc1`, the Potency entry is “inactive”.

For `CC(=O)Nc1cc(C(=O)NCc2ccc(F)cc2Cl)ccc1Sc1ccc(Cl)cc1`, the Potency entry was “inactive”.

Consider `CC1=CC2=NC(=O)/C(=C/c3coc4ccccc4c3=O)C(=N)N2O1`, for which the Potency was 28.2 µM (active).

For `COc1ccc(S(=O)(=O)NCC(c2ccc(N(C)C)cc2)N2CCc3ccccc32)cc1OC` (stereo unspecified), the Potency result was “inactive”.

Take `Cc1ccc(NC(=O)NC(C)c2c(-n3cccc3)sc(C)c2C)c(C)c1` (stereo unspecified): the Potency result was “inactive”.

As to `COc1c(Cl)cc(C(=O)N(Cc2ccccc2F)C2CCS(=O)(=O)C2)cc1Cl` (stereo unspecified), the Potency entry is “inactive”.

As for `Cc1ccc(S(=O)(=O)/N=C2\C=C(NS(=O)(=O)c3ccc(C)cc3)C(=O)c3ccccc32)cc1`, the Potency was 20 µM (active).

For the molecule `Cc1ccc(OCC(=O)OCc2cc(=O)n3nc(C4CC4)sc3n2)cc1C`, the Potency result was “inactive”.

Regarding `CCN(CC)c1ccc(C2C(C(N)=O)=C(C)Nc3nc(SCc4ccccc4)nn32)cc1` (stereo unspecified), the Potency result was “inactive”.

In the case of `COc1ccc(CCNC(=O)c2cc(=O)c3c(C)cc(C)cc3o2)cc1OC`, the Potency result was “inactive”.

With `O=C(OCc1cc(=O)n2nc(C3CC3)sc2n1)c1ccccc1Cl`, the Potency entry was “inactive”.

On to `COc1ccc(CNC(=O)CS(=O)Cc2nc(-c3cccc(C)c3)oc2C)cc1` (stereo unspecified), for which the Potency result is “inactive”.

On to `NS(=O)(=O)c1ccc2nc(NC(=O)COc3ccccc3)sc2c1`, for which the Potency entry is “inactive”.

For `COC(=O)CN1C(=O)CSc2ccc(S(=O)(=O)Nc3cc(C)ccc3C)cc21`, the Potency entry is “inactive”.

Regarding `O=C(CSc1oc(-c2ccc(F)cc2)nc1S(=O)(=O)c1ccc(Br)cc1)NC1CCCCC1`, the Potency entry is “inactive”.

Turning to `CCCCOc1ccc(C(=O)N2CC(=O)Nc3ccc(Br)cc3C2c2ccc(F)cc2)cc1` (stereo unspecified), the Potency entry was “inactive”.

For the molecule `Cc1c(-c2nsc(NC(=O)c3cccc(Cl)c3)n2)nnn1-c1ccccc1C(F)(F)F`, the Potency result was “inactive”.

Take `CCCCNC(=O)c1cc(-c2ccc(Cl)c(Cl)c2)on1`: the Potency result was “inactive”.

For `Cc1cc(C)c2sc(NC(=O)c3ccc(S(=O)(=O)N4CCCC4)cc3)nc2c1`, the Potency entry was “inactive”.

Consider `COCCCNC(=O)c1ccc(NC(=O)c2nsc3ccccc23)cc1`, for which the Potency entry was “inactive”.

In the case of `COc1ccc(-n2c(SC)nc3sc4c(c3c2=O)CCN(C(C)=O)C4)cc1`, the Potency result is “inactive”.

Take `O=C(CSc1nc(=O)n(Cc2cccnc2)c2c1CCC2)Nc1ccc(F)cc1F`: the Potency result was “inactive”.

With `Cc1ccc(-c2nnc(Nc3ccc(OCC(N)=O)cc3)c3ccccc23)cc1S(=O)(=O)NCC1CCCO1` (stereo unspecified), the Potency entry is “inactive”.

In the case of `COc1cccc(CNC(=O)CCC(=O)N2CC3CCCN3c3ccccc32)c1` (stereo unspecified), the Potency entry is “inactive”.

Consider `Oc1ccc2ccc3cccc[n+]3c2c1`, for which the Potency is 28.2 µM (active).

As for `C[n+]1ccc(/C=C/c2c[nH]c3ccccc23)cc1`, the Potency is 28.2 µM (active).

Regarding `Clc1ccc(CSc2nncn3c2cc2occc23)cc1`, the Potency entry is “inactive”.

Turning to `CCC1CCCCN1Cc1c(O)ccc2c(=O)c(Oc3ccccc3Cl)c(C(F)(F)F)oc12` (stereo unspecified), the Potency entry is “inactive”.

For the molecule `COc1ccccc1-c1cc(C(F)(F)F)nc(S(=O)(=O)CCCC(=O)Nc2ccc(F)cc2F)n1`, the Potency entry was “inactive”.

With `O=C(CCn1ccc2cc(S(=O)(=O)N3CCCC3)ccc21)NCc1cccc(Cl)c1`, the Potency result was “inactive”.

In the case of `COc1cc(C(=O)N2CCN(c3ccc(Nc4ccc(C)cc4)nn3)CC2)cc(OC)c1OC`, the Potency entry is “inactive”.

As to `CCOC(=O)c1ccc(NC2=CC(c3ccc(OCC)cc3)N(c3ccc(C(=O)OCC)cc3)C2=O)cc1` (stereo unspecified), the Potency result was “inactive”.

Regarding `CCN(CC)c1ccc(NC(=O)CN2C(=O)c3cccnc3Oc3ccc(Cl)cc32)c(C)c1`, the Potency entry is “inactive”.

As for `O=C(NCC(c1ccco1)S(=O)(=O)c1cccs1)c1ccc(F)cc1` (stereo unspecified), the Potency result was “inactive”.

Regarding `Oc1ccc(N=Cc2sc3ccccc3c2Cl)cc1`, the Potency is 25.1 µM (active).

Turning to `CCc1ccc2oc(-c3ccc(NC(=O)c4cc5ccccc5o4)cc3)nc2c1`, the Potency result was “inactive”.

As for `CCOC(=O)c1ccc(NC(=O)CSc2nc3c([nH]c4ccccc43)c(=O)n2C)cc1`, the Potency entry was “inactive”.

On to `Cc1cccc(-c2nc(SCC(=O)Nc3cc(C)on3)c3c(=O)n(C)c(=O)n(C)c3n2)c1`, for which the Potency result is “inactive”.

For `CCc1ccc(CNC(=O)c2cc3c(=O)n(CC)c4ccccc4c3s2)cc1`, the Potency result was “inactive”.

Turning to `CCC(C)N1C(=O)S/C(=C/c2ccc(Sc3nc4ccccc4[nH]3)o2)C1=O` (stereo unspecified), the Potency result was “inactive”.

As for `COc1cccc(NC(=O)Cn2c(=O)cc(C)c3c(C)nn(-c4cccc(F)c4)c32)c1`, the Potency result is “inactive”.

As to `CCOC(=O)CC1C(=O)NCCN1c1nc2c(C)cccn2c(=O)c1/C=C1\SC(=S)N(C(C)CC)C1=O` (stereo unspecified), the Potency was 8.91 µM (active).

In the case of `CCC(=O)Nc1ccc(C)cc1-c1nc2ccccc2n(Cc2ccccc2)c1=O`, the Potency entry was “inactive”.

`Cc1ccc2onc(CC(=O)N3CCN(c4ccc(Cl)cc4)CC3)c2c1`: the Potency entry was “inactive”.

Regarding `Fc1ccc(CN2CCc3nc(Nc4ccccc4)ncc3C2)cc1F`, the Potency result is “inactive”.

Take `Cc1cc(C)c(/C=C/c2onc(C)c2S(=O)(=O)N2CCC(C(=O)Nc3ccc(Cl)cc3C)CC2)c(C)c1`: the Potency result is “inactive”.

With `CSc1nn(Cc2cccc(C)c2)c(N)c1S(=O)(=O)c1ccccc1`, the Potency result is “inactive”.

On to `CCCCCCc1cc2cc(-c3nnc(-c4ccccc4)o3)c(=O)oc2cc1O`, for which the Potency is 8.91 µM (active).

Consider `CCN(CC)CCNC(=O)Cn1ncc2c3ccccc3n(Cc3ccccc3C)c2c1=O`, for which the Potency result is “inactive”.

As to `CCc1nc2cccnc2n1-c1ccc(CC(=O)Nc2c(C)cccc2C)cc1`, the Potency entry is “inactive”.

As to `CC(C)NC(=O)c1nn(-c2ccccc2F)nc1CO`, the Potency result was “inactive”.

As to `O=C(CSc1nccn1C1CCCC1)Nc1cc(C(F)(F)F)ccc1Cl`, the Potency entry is “inactive”.

For the molecule `CCOc1ccc(CCNC(=O)Cn2nc(CC)n3c(cc4sc(CC)cc43)c2=O)cc1OCC`, the Potency result was “inactive”.

As for `COc1ccc(NS(=O)(=O)c2ccc(N3CCOCC3)c(NC(=O)c3ccccc3Br)c2)cc1`, the Potency result is “inactive”.

`CCCN1C(=O)C(O)(CC(=O)c2ccc(CC)cc2)c2cc(Br)ccc21` (stereo unspecified): the Potency result is “inactive”.

In the case of `CCCCS(=O)(=O)c1oc(-c2cccs2)nc1S(=O)(=O)c1ccccc1`, the Potency result was “inactive”.

Take `CCOc1ccc(OCC)c(NC(=O)c2cc(C)nc3c2c(C)nn3-c2cccc(Cl)c2C)c1`: the Potency entry was “inactive”.

Take `CC(=O)N1C(=O)/C(=C2\SC(=S)N(NC(=O)c3ccc(O)cc3)C2=O)c2ccccc21`: the Potency was 3.98 µM (active).

Take `O=C(CCC(=O)N1CC2CCCN2c2ccccc21)NCc1ccccc1Cl` (stereo unspecified): the Potency result is “inactive”.

In the case of `O=C(NCc1ccccc1)c1cc(-c2cccc(Cl)c2)on1`, the Potency entry was “inactive”.

Regarding `CCOc1ccc(CNC(=O)C2CCN(c3nnc(-n4cccc4CNc4ccc(C)cc4)s3)CC2)cc1OC`, the Potency result was “inactive”.

With `CCN(C(=O)Cn1cnc2sc(C)c(S(=O)(=O)N3CCN(c4ncccn4)CC3)c2c1=O)c1ccccc1F`, the Potency result was “inactive”.

On to `Cc1ccc(C2CCN(C(=O)c3cnn(-c4ccccc4Cl)c3C3CCN(C(=O)OC(C)(C)C)CC3)C2)cc1` (stereo unspecified), for which the Potency entry was “inactive”.

With `Cc1ccc(OCC(=O)Nc2ccc(Cl)c(-c3nc4ccccc4[nH]3)c2)cc1C`, the Potency entry was “inactive”.

In the case of `NC(=O)c1ccc(N2CCOCC2)nc1`, the Potency entry was “inactive”.

As to `COc1cccc2c1cc1c(=O)n(CC(=O)N3CCN(c4cccc(Cl)c4)CC3)nc(C)n12`, the Potency result was “inactive”.

`CCOc1ccc(CNC(=O)c2cccc(Nc3nc4ccccc4n4nnnc34)c2)cc1OC`: the Potency entry is “inactive”.

In the case of `CCc1ccccc1NC(=O)c1ccc(F)c(S(=O)(=O)NC2CCCCCC2)c1`, the Potency result is “inactive”.

For the molecule `O=C(CSc1nccn1-c1ccc(F)cc1)Nc1cccc2ccccc12`, the Potency result is “inactive”.

Turning to `Cc1oc(-c2ccccc2)nc1Cn1c(SCc2cccc(C(F)(F)F)c2)nc2cccnc21`, the Potency entry is “inactive”.

As for `COc1ccc(Cc2nc3ccc(C(=O)NCc4ccccc4Cl)cc3o2)cc1`, the Potency result was “inactive”.

Consider `O=C1OC(NC(=O)c2ccccc2)C(N2CCOCC2)=C1Cl` (stereo unspecified), for which the Potency result is “inactive”.

As for `CCn1c(=O)c2cc(C(=O)NCCc3ccc(Cl)cc3)sc2c2ccccc21`, the Potency entry was “inactive”.

Regarding `CCOC(=O)c1cnc2c(C)cc(C)cc2c1Nc1ccc(N2CCOCC2)cc1`, the Potency result was “inactive”.

As for `Cc1ccccc1C(=O)N1CCC(C(=O)Oc2ccc(C#N)cc2)CC1`, the Potency result is “inactive”.

Regarding `COCCn1c(N)c(NCc2ccccc2)c(=O)[nH]c1=O`, the Potency entry is “inactive”.

Turning to `O=C(Cn1cnc2c(oc3ccccc32)c1=O)Nc1ccc(OC(F)(F)F)cc1`, the Potency entry was “inactive”.

For `COCCN(CCOC)S(=O)(=O)c1ccc(C(=O)Nc2nc3c(s2)CCc2ccccc2-3)cc1`, the Potency result is “inactive”.

On to `COc1cccc(CNC(=O)C2CCN(S(=O)(=O)c3ccc4c(ccn4C)c3)CC2)c1`, for which the Potency entry was “inactive”.

`CC(=O)N(C1=C(Cl)C(=O)c2ccccc2C1=O)c1ccc(C(=O)O)cc1`: the Potency is 14.1 µM (active).

`Cc1nc(SCCOc2ccc(Cl)cc2)[nH]c(=O)c1Cc1ccccc1`: the Potency entry is “inactive”.

With `Cc1ccc(-c2nn(-c3ccccc3)cc2/C=C2\SC(=S)N(CCCCCC(=O)O)C2=O)o1`, the Potency is 7.08 µM (active).

Consider `COc1ccc(NC(=O)CSc2nc3ccccc3[nH]2)cc1`, for which the Potency result is “inactive”.

As for `CCOC(=O)c1ccc(Nc2cc3ccccc3c(=O)[nH]2)cc1`, the Potency is 17.8 µM (active).

For `CCC(=O)N1c2ccccc2CC1C(=O)N1CCN(c2ccccc2)CC1` (stereo unspecified), the Potency result was “inactive”.

For `CC1Cc2cc(S(=O)(=O)CCC(=O)Nc3ccc(F)c(Cl)c3)ccc2N1C(=O)C1CC1` (stereo unspecified), the Potency result is “inactive”.

As to `Cc1ccc(-c2nc3ccccn3c2Nc2c(C)cccc2C)o1`, the Potency result was “inactive”.

In the case of `CC(=O)N1c2ccc(S(=O)(=O)N3CCCCCC3)cc2CC1C(=O)NCc1ccccc1C` (stereo unspecified), the Potency result is “inactive”.

Regarding `CCc1nn(CC(=O)N2CCN(c3cccc(C(F)(F)F)c3)CC2)c(=O)c2cc3occc3n12`, the Potency entry was “inactive”.

For the molecule `Cc1ccc(S(=O)(=O)N2CCCc3cc(NS(=O)(=O)c4cc(C)ccc4C)ccc32)cc1`, the Potency entry is “inactive”.

Take `CC1(OC(=O)C2CCCC2)C(=O)C=C2C=C(c3ccc(C#N)cc3)OC=C2C1=O` (stereo unspecified): the Potency was 31.6 µM (active).

On to `O=S(=O)(c1ccccc1)c1nc(-c2ccc(Cl)cc2Cl)oc1N1CCCCC1`, for which the Potency entry was “inactive”.

On to `COc1cc(/C=C2/C(=O)NN(c3cccc(Cl)c3)C2=O)cc(Br)c1O`, for which the Potency was 28.2 µM (active).

Regarding `CCc1cccc(NC(=O)CN(c2ccc(C)c(C)c2)S(=O)(=O)c2ccsc2C(=O)OC)c1`, the Potency result was “inactive”.

Turning to `CCOc1ccc(CCNC(=O)c2c(C)oc3ncn(C)c(=O)c23)cc1`, the Potency entry was “inactive”.

With `N#Cc1ccc(C2=CC(=O)C[C@H](c3ccc(Cl)cc3)C2)cc1`, the Potency entry is “inactive”.

(Values after PubChem BioAssay AID743255 (National Center for Advancing Translational Sciences (NCATS), 2014).)
